# The list is not random: actives were taken first. Their share in the collection is about 3.6%.
# mHTT-CaM PPI inh: mutant huntingtin-calmodulin interaction inhibitors – biochemical, AlphaScreen, primary screen; P42858; AlphaScreen His-mHTT/GST-CaM binding, luminescence; inhibition, % at 15 µM; 190,000 compounds, 3.6% hits;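 further: 0% = both proteins with DMSO and 100% = one protein alone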
# Pf apPOL block: Pf-apPOL inhibitors, biochemical, fluorescence; Recombinant Pf-apPOL, molecular beacon fluorescence, 1.5 h; inhibition, % at 10 µM; 210,000 compounds, 0.25% hits
# * marks the source's active call; other numbers are inactive results; . = no result shown. No stated cut-off is given here; in the data, active means inhibition above about 50%; inactive means the rest.
SMILES,mHTT-CaM PPI inh,Pf apPOL block
Cc1ccc(C)c(S(=O)(=O)n2nnc3cc(Cl)ccc32)c1,-6.0,-1.6
COc1ccc(Cc2nnc(NC(=O)Nc3cccc(C(F)(F)F)c3)o2)cc1,3.3,-10.1
COc1ccc(C(=O)N2CCN(C(=O)c3ccco3)CC2)cc1,0.8,-4.9
O=C(/C=C/c1ccccc1)Nc1ncc(Cc2ccccc2Cl)s1,-2.0,-1.7
COc1cc(C=C2C(=O)c3ccccc3C2=O)ccc1OCc1ccc(C(=O)O)cc1,6.0,3.4
COc1ccc(NC(=O)N2CCc3nc[nH]c3C2)c(OC)c1,13.1,73.1*
Cc1cc(C)cc(S(=O)(=O)NCCC2CCN(C(=O)c3ccccc3)CC2)c1,26.8,-4.7
COc1ccccc1/C=C(/NC(=O)c1ccc(OC)c(OC)c1)C(=O)Nc1ccc(F)cc1,11.0,4.6
COc1ccc(-c2cc(OC)c3c(C)oc(C)c3c(=O)c2)cc1,54.0*,7.0
COCOCCn1cc(CN2CCS(=O)(=O)N(Cc3ccc(-c4ccc(C)cc4)cc3)C(C(C)C)C2=O)nn1 (stereo not drawn),10.0,-12.3
O=C1c2ccc(-c3nc4ccccc4o3)cc2C(=O)N1c1ccc([N+](=O)[O-])cc1,8.0,-2.9
O=C(Cc1csc(NC(=O)c2ccc[nH]c2=O)n1)NCc1cccs1,64.5*,-5.3
Cc1ccc(NS(=O)(=O)c2c[nH]c3ncccc23)cc1F,-7.3,1.1
Cn1c(NCc2ccccc2Cl)nc2c1c(=O)n(Cc1cccc(Cl)c1)c(=O)n2C,28.0,2.8
Cc1ccc2nc(/C(C#N)=C/c3cc([N+](=O)[O-])ccc3O)[nH]c2c1,4.4,-4.4
O=C(NCCN1CCOCC1)C1CCCN(c2ncccc2-c2noc(C3CCC3)n2)C1 (stereo not drawn),18.9,-5.5
Cc1nc(S(=O)(=O)NCc2ccccc2Cl)c(C#N)c(C)c1Cl,-10.0,-2.1
COc1cc(/C=C2/SC(=N)NC2=O)ccc1OCc1ccc([N+](=O)[O-])cc1,20.0,-3.7
COc1nccnc1NS(=O)(=O)c1ccc(NC(=O)COc2ccc(Cl)cc2)cc1,3.9,-3.7
O=C(c1cccnc1)N1CCC(n2nc(-c3ccsc3)ccc2=O)CC1,10.3,0.2
CC(Oc1ccccc1)C(=O)N1CCN(Cc2nc3ccccc3n2C)CC1 (stereo not drawn),-3.6,-7.8
O=C1CC(c2c[nH]c3ccccc23)C(=O)N1c1ccc(O)cc1 (stereo not drawn),76.6*,-4.2
CC(=O)N1CCN(C(=O)c2cc3cn(C(C)C)cc3s2)CC1,12.8,-1.3
CCOc1cccc(CN2CCCCCC2)c1O,4.8,-3.0
O=C1OC(c2cccc(F)c2)=N/C1=C\c1ccc(F)cc1,6.0,-3.3
SMILES,mHTT-CaM PPI inh,Pf apPOL block
CCCC(=O)N1CCN(c2nc3c(s2)c(C)nn3-c2ccc(C)cc2)CC1,2.4,-0.8
Cc1ccccc1CSc1nc2c(cnn2-c2ccccc2)c(=O)[nH]1,-1.0,-1.1
CCCN1C(=O)/C(=C\c2nc3ccccc3c(=O)n2-c2ccccc2OC)c2ccccc21,56.0*,0.8
NCCNC(=O)/C(=C1\Nc2ccc([N+](=O)[O-])cc2N1)[N+](=O)[O-],63.0*,2.9
O=C(c1n[nH]c2c1CCCC2)N1CCc2c(nc3cc(-c4ccccc4Cl)[nH]n3c2=O)C1,59.4*,-3.5
O=C(O)c1ccccc1-c1ccc(/C=C/c2cc(C(F)(F)F)[nH]c(=O)n2)o1,3.0,-4.7
O=C(Nc1ccc(F)cc1)c1cnc(-c2ccccc2)nc1-c1ccncc1,-8.0,1.6
Cc1ccc(C2C(CN3CCOCC3)=C(c3ccccc3)Oc3ccccc32)cc1 (stereo not drawn),25.0,0.5
CC1(C)CC(=O)C2=C(C1)Nc1nc(SCc3ccccc3Cl)nn1C2c1ccncc1 (stereo not drawn),-1.0,-0.2
O=C1OCCN1C(=O)[C@H]1[C@H](c2ccc(F)cc2)C(c2ccc(F)cc2)=NN1c1ccc(Br)cc1,54.1*,-6.1
CC(=O)N1CCc2cc(Br)cc(S(=O)(=O)NCCc3cccc(C)c3)c21,55.0*,-6.9
COc1cccc(-c2cc(C3CCN(C(=O)Nc4cccc(C(C)=O)c4)CC3)[nH]n2)c1,14.6,-1.3
CCNC(=O)c1cc2c(=O)n3ccccc3nc2n(Cc2ccco2)c1=N,18.0,15.5
O=C(C1CCC1)N1CCN(C2=NN=C(c3cccs3)CS2)CC1,77.8*,-4.6
Clc1ncnc2c1ncn2C1CCCCO1 (stereo not drawn),74.5*,.
Nc1ccccc1Nc1c([N+](=O)[O-])c(=O)oc2ccccc12,71.0*,-0.4
CC1(C)CC(=O)C2=C(C1)N=C1c3ccccc3C(=O)C1C2c1ccc2c(c1)OCO2 (stereo not drawn),49.0,-3.2

# Screening results from PubChem BioAssay.
